Results as given in the supplement of paper PMC6331611.
± gives the standard deviation of the averaged measurements. Over roughly 1,600 compounds, “normalized growth (OD600, IQM-normalized) in LPM” has its median near 1; the lowest 2% begin near 0.014. What follows is part of a selection rich in the lowest values, with near analogues and random picks from the rest.

These molecules were tested on Salmonella enterica serovar Typhimurium SL1344 (assay: normalized growth (OD600, IQM-normalized) in LPM (fraction of plate interquartile mean); higher = more bacterial growth (less inhibition)). Settings: LPM pH 5.8; 10 µM; 16 h.
`CC(=O)OCC(=O)[C@@]1(O)CC[C@H]2[C@@H]3CCC4=CC(=O)C=C[C@]4(C)[C@@]3(Cl)[C@@H](Cl)C[C@@]21C` was tested, and the normalized growth was 0.894 ± 0.024. Molecule `Nc1[nH]cnc2ncnc1-2` has a normalized growth of 0.993 ± 0.02. With `CC(=O)Nc1c(I)cc(I)c(C(=O)O)c1I` the normalized growth was 0.949 ± 0.12. `COc1cccc2c1C(=O)c1c(O)c3c(c(O)c1C2=O)C[C@@](O)(C(C)=O)C[C@@H]3O[C@H]1C[C@H](N)[C@H](O)[C@H](C)O1` showed a normalized growth of 0.946 ± 0.016. `CCC1=C(C)CN(C(=O)NCCc2ccc(S(=O)(=O)NC(=O)N[C@H]3CC[C@H](C)CC3)cc2)C1=O` showed a normalized growth of 0.926 ± 0.053. With `CCCCCCCCCCCCCCCCCCCCCCO` the normalized growth was 1.11 ± 0.1. `Oc1c(I)cc(I)c2cccnc12` was tested, and the normalized growth was 0.58 ± 0.02. For `CC1(C)S[C@@H]2[C@H](N3C(=O)[C@@H](c4ccccc4)NC3(C)C)C(=O)N2[C@H]1C(=O)O`, the normalized growth was 0.976 ± 0.053. For `CC[C@H](c1ccc(O)cc1)[C@@H](CC)c1ccc(O)cc1`, the normalized growth was 1.13 ± 0.018. With `CC(C)OC(=O)CCC/C=C\C[C@@H]1[C@@H](/C=C/[C@@H](O)COc2cccc(C(F)(F)F)c2)[C@H](O)C[C@@H]1O` the normalized growth was 1.032 ± 0.0058. Molecule `CC(C)(C)CC(C)(C)c1ccc(O)c(Cc2ccc(Cl)cc2Cl)c1` has a normalized growth of 0.861 ± 0.066. Molecule `N[C@@H](Cc1cc(I)c(Oc2cc(I)c(O)c(I)c2)c(I)c1)C(=O)O` has a normalized growth of 1.03 ± 0.039. In the case of `Nc1cc(C(Cl)=C(Cl)Cl)c(S(N)(=O)=O)cc1S(N)(=O)=O`, the normalized growth is reported as 1.01 ± 0.036. `CC(=O)Oc1cccc(C(=O)O)c1OC(C)=O` was tested, and the normalized growth was 0.912 ± 0.079. Molecule `CC(C)c1nc(N(C)S(C)(=O)=O)nc(-c2ccc(F)cc2)c1/C=C/[C@@H](O)C[C@@H](O)CC(=O)O` has a normalized growth of 1.03 ± 0.097. In the case of `CCCNC(C)(C)COC(=O)c1ccccc1`, the normalized growth is reported as 0.983 ± 0.027. Molecule `C[C@@H](O)CN(CCN(C[C@@H](C)O)C[C@@H](C)O)C[C@@H](C)O` has a normalized growth of 1.17 ± 0.054. Work on `CCOC(=O)c1ccc(O)cc1` yielded a normalized growth of 1.02 ± 0.045. With `CSCC[C@H](NC(=O)[C@H](Cc1c[nH]c2ccccc12)NC(=O)CCNC(=O)OC(C)(C)C)C(=O)N[C@@H](CC(=O)O)C(=O)N[C@@H](Cc1ccccc1)C(N)=O` the normalized growth was 1.09 ± 0.026. For `O=C(COc1ccc(Cl)cc1)N1CCN(Cc2ccc3c(c2)OCO3)CC1`, the normalized growth was 0.928 ± 0.019. With `CC(=O)Nc1ccc(S(=O)(=O)c2ccc(NC(C)=O)cc2)cc1` the normalized growth was 0.889 ± 0.067. `O=C1c2ccccc2C(=O)C1c1ccc(Br)cc1` showed a normalized growth of 0.935 ± 0.066. `CCOC(=O)O[C@]1(C(=O)COC(=O)CC)CC[C@H]2[C@@H]3CCC4=CC(=O)C=C[C@]4(C)[C@H]3[C@@H](O)C[C@@]21C` gave a normalized growth of 1 ± 0.03. `CCn1nc(C(=O)O)c(=O)c2cc3c(cc21)OCO3` gave a normalized growth of 0.00789 ± 0.00035. In the case of `C[C@H]1O[C@H](O[C@H]2[C@H](O)[C@@H](O)[C@@H](O[C@H]3[C@H](O)[C@@H](O)C(O)O[C@@H]3CO)O[C@@H]2CO)[C@H](O)[C@@H](O)[C@@H]1N[C@H]1C=C(CO)[C@@H](O)[C@H](O)[C@H]1O` (some centres not stated), the normalized growth is reported as 1.07 ± 0.011. Molecule `Oc1ccc(Cl)c2cccnc12` has a normalized growth of 0.847 ± 0.037. `CC[C@H](C)[C@H](N)C1=N[C@H](C(=O)N[C@@H](CC(C)C)C(=O)N[C@H](CCC(=O)O)C(=O)N[C@H](C(=O)N[C@H]2CCCCNC(=O)[C@H](CC(N)=O)NC(=O)[C@@H](CC(=O)O)NC(=O)[C@H](Cc3cnc[nH]3)NC(=O)[C@@H](Cc3ccccc3)NC(=O)[C@H]([C@@H](C)CC)NC(=O)[C@@H](CCCN)NC2=O)[C@@H](C)CC)CS1` gave a normalized growth of 1.06 ± 0.043. With `NC(=O)C1(N2CCCCC2)CCN(CCCC(=O)c2ccc(F)cc2)CC1` the normalized growth was 1.02 ± 0.051. For `O=C(O)CCNC(=O)c1ccc(/N=N/c2ccc(O)c(C(=O)O)c2)cc1`, the normalized growth was 1 ± 0.051. `O=[N+]([O-])c1ccc(O)c2ncccc12` gave a normalized growth of 0.00762 ± 0.00015. With `CC(=O)Nc1ccc(OC(C)=O)cc1` the normalized growth was 1.05 ± 0.08. In the case of `OCCN1C[C@H](O)[C@@H](O)[C@H](O)[C@H]1CO`, the normalized growth is reported as 0.993 ± 0.016. With `O=C(Nc1ccccc1)OCC(CN1CCCCC1)OC(=O)Nc1ccccc1` (configuration not stated) the normalized growth was 0.903 ± 0.047. In the case of `CC[N+](C)(CC)CCOC(=O)C(O)(c1ccccc1)C1CCCCC1` (configuration not stated), the normalized growth is reported as 1.1 ± 0.03. Molecule `C#CC1(O)CC[C@H]2[C@@H]3CCC4=CC(=O)CC[C@@H]4[C@H]3CC[C@@]21CC` (some centres not stated) has a normalized growth of 0.941 ± 0.024. `CN(N=O)C(=O)N[C@H]1C(O)O[C@H](CO)[C@@H](O)[C@@H]1O` (mixture of isomers) showed a normalized growth of 0.929 ± 0.021. `CCCc1nc(C)c2c(O)nc(-c3cc(S(=O)(=O)N4CCN(CC)CC4)ccc3OCC)nn12` gave a normalized growth of 1.02 ± 0.053. `CC1=CC(=O)c2ccccc2C1=O` gave a normalized growth of 0.984 ± 0.017. `C[C@@H]1NC(=O)[C@@H](N)CNC(=O)[C@H](C2CCNC(=N)N2)NC(=O)/C(=C/NC(N)=O)NC(=O)[C@H](CNC(=O)CC(N)CCCN)NC1=O.N=C1NCC[C@H]([C@@H]2NC(=O)/C(=C/NC(N)=O)NC(=O)[C@H](CNC(=O)C[C@@H](N)CCCN)NC(=O)[C@H](CO)NC(=O)[C@@H](N)CNC2=O)N1` showed a normalized growth of 0.985 ± 0.046. Work on `Cc1cc(NS(=O)(=O)c2ccc(N)cc2)no1` yielded a normalized growth of 1.01 ± 0.022. In the case of `Oc1ccc(OCc2ccccc2)cc1`, the normalized growth is reported as 0.91 ± 0.11. Molecule `Cc1c(OCC(F)(F)F)ccnc1C[S@@+]([O-])c1nc2ccccc2[nH]1` has a normalized growth of 0.967 ± 0.085. `CC(=O)Oc1cccc(C)c1` [meta-CRESYL ACETATE] gave a normalized growth of 0.995 ± 0.048. `CC1/C=C/C=C/C=C/C=C/C=C/C=C/C=C/C(OC2O[C@H](C)[C@@H](O)[C@H](N)[C@@H]2O)CC(O)C(C(=O)O)C(O)CC(=O)CC(O)CC(O)CC(O)CC(=O)CCCC(=O)CC(=O)OC1C(C)CC(C)C(O)CC(=O)c1ccc(N)cc1` (some centres not stated) was tested, and the normalized growth was 1.03 ± 0.045. For `CC(=O)c1ccc2c(c1)N(CCCN1CCN(CCO)CC1)c1ccccc1S2`, the normalized growth was 0.869 ± 0.053. For `COc1c(C)c2c(c(O)c1C/C=C(\C)CCC(=O)OCCN1CCOCC1)C(=O)OC2`, the normalized growth was 1.01 ± 0.035. `Cc1cnc(C(=O)O)c[n+]1[O-]` showed a normalized growth of 0.993 ± 0.078. With `C=CC[C@@H]1/C=C(\C)C[C@H](C)C[C@H](OC)[C@H]2O[C@@](O)(C(=O)C(=O)N3CCCC[C@H]3C(=O)O[C@H](/C(C)=C/[C@@H]3CC[C@@H](O)[C@H](OC)C3)[C@H](C)[C@@H](O)CC1=O)[C@H](C)C[C@@H]2OC` the normalized growth was 0.857 ± 0.044. `CCC(=O)OCC(=O)[C@@]1(OC(=O)CC)[C@H](C)CC2C3C([C@@H](O)C[C@@]21C)[C@@]1(C)C=CC(=O)C=C1C[C@H]3Cl` (some centres not stated) gave a normalized growth of 1.03 ± 0.019. `CC(NCCC(c1ccccc1)c1ccccc1)c1ccccc1` (configuration not stated) gave a normalized growth of 0.976 ± 0.038. `CC(C)(S)[C@@H](N)C(=O)O` showed a normalized growth of 1.083 ± 0.0063. `O=C(OOC(=O)c1ccccc1)c1ccccc1` gave a normalized growth of 1.08 ± 0.046.
